Measurements published in PubChem BioAssay (EPA / NIEHS).
“And” between values parts separate entries of the source, which are not always exact repeats. Equal values may be shown once. Inconclusive results are not listed. More than one record can exist for a structure, and the calls need not agree. The source made the active and inactive calls. The calls were made as follows, unless noted: active = hit-call score of the fitted dose curve at least 0.9, where 1 is the maximum; inactive = score below 0.9.

Key:
[1] = BSK_LPS_PGE2: BioMAP Diversity Plus: LPS Assay for Prostaglandin E2 (PGE2) Biomarker Activity (AID 2283082); settings: primary human HUVEC with PBMC; actives raise or lower the signal;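 as to AC50: secreted prostaglandin E2 measured by ELISA in LPS-stimulated co-culture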
In short: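 ELISA read-out of PGE2 from human umbilical vein endothelial cells co-cultured with peripheral blood mononuclear cells under LPS, 24 h post-dose. Gain or loss of signal scored relative to DMSO baseline.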

[2] = read-out: Macrophage colony-stimulating factor (MCSF), CSF1 (gene 1435); assay: BSK_LPS_MCSF: BioMAP Diversity Plus: LPS Assay for Macrophage colony-stimulating factor (MCSF) Biomarker Activity (AID 2283083); settings: primary human HUVEC with PBMC; actives raise or lower the signal
In short: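 HUVEC + PBMC co-culture (human primary), 24 h post-dose; M-CSF by ELISA; gain/loss of signal fitted bidirectionally vs DMSO baseline.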

[3] = read-out: Tissue Factor, F3 (gene 2152); assay: BSK_LPS_TissueFactor: BioMAP Diversity Plus: LPS Assay for Tissue Factor Biomarker Activity (AID 2283084); settings: primary human HUVEC with PBMC; actives raise or lower the signal
In short: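 HUVEC/PBMC co-culture, LPS-activated; CD142 ELISA read 24 h post-dose; bidirectional curve fit vs DMSO negative control.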

[4] = read-out: Tumor necrosis factor (Homo sapiens) (UniProt P01375); assay: BSK_LPS_TNFa: BioMAP Diversity Plus: LPS Assay for Tumour Necrosis Factor alpha (TNFa) Biomarker Activity (AID 2283085); settings: primary human HUVEC with PBMC; actives raise or lower the signal;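 as to AC50: TNFa protein level quantified by ELISA in the co-culture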
In short: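 HUVEC/PBMC co-culture, LPS-stimulated; 24 h post-dose; TNFa by ELISA; gain or loss of signal fitted bidirectionally vs DMSO baseline.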

[5] = read-out: Vascular cell adhesion molecule 1 (VCAM1), VCAM1 (gene 7412); assay: BSK_LPS_VCAM1: BioMAP Diversity Plus: LPS Assay for Vascular cell adhesion molecule 1 (VCAM1) Biomarker Activity (AID 2283086); settings: primary human HUVEC with PBMC; actives raise or lower the signal
In short: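 ELISA read-out of VCAM-1 at 24 h post-dosing in an LPS-driven HUVEC/PBMC primary human co-culture; gain or loss of signal fitted bidirectionally against DMSO baseline. Cytotoxicity tracked in parallel cultures by SRB total-protein staining.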

CD38, CD38 (gene 952) = assay: BSK_SAg_CD38: BioMAP Diversity Plus: SAg Assay for CD38 Biomarker Activity (AID 2283087); settings: primary human HUVEC with PBMC; actives raise or lower the signal
In short: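 Measures CD38 on a human endothelial/PBMC co-culture driven by SEB and TSST-1, 24 h after compound exposure, using ELISA with fluorescence detection; DMSO defines baseline for bidirectional curve fitting.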

CD40, CD40 (gene 958) = assay: BSK_SAg_CD40: BioMAP Diversity Plus: SAg Assay for CD40 Biomarker Activity (AID 2283088); settings: primary human HUVEC with PBMC; actives raise or lower the signal
In short: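 HUVEC/PBMC co-culture, 24 h post-dose; CD40 by ELISA, fluorescence intensity; bidirectional fit vs DMSO negative control.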

CD69, CD69 (gene 969) = assay: BSK_SAg_CD69: BioMAP Diversity Plus: SAg Assay for CD69 Biomarker Activity (AID 2283089); settings: primary human HUVEC with PBMC; actives raise or lower the signal;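 as to AC50: cell surface CD69 protein quantified by ELISA with fluorescence detection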
In short: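 ELISA, fluorescence read-out: CD69 on human umbilical vein endothelial cell + PBMC co-culture, 24 h post-dosing. Gain or loss of signal fitted bidirectionally against DMSO baseline.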

[6] = read-out: Monocyte Chemoattractant Protein-1 (MCP1), CCL2 (gene 6347); assay: BSK_SAg_MCP1: BioMAP Diversity Plus: SAg Assay for Monocyte Chemoattractant Protein-1 (MCP1) Biomarker Activity (AID 2283090); settings: primary human HUVEC with PBMC; actives raise or lower the signal
In short: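 Values derive from bidirectional fitting of ELISA-measured MCP1 against DMSO controls. Readings were taken 24 h after dosing human vascular endothelial cells co-cultured with peripheral blood mononuclear cells under superantigen stimulation.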

[7] = read-out: E-selectin (Homo sapiens) (UniProt P16581); assay: BSK_SAg_Eselectin: BioMAP Diversity Plus: SAg Assay for Eselectin Biomarker Activity (AID 2283091); settings: primary human HUVEC with PBMC; actives raise or lower the signal
In short: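 E-selectin ELISA readout at 24 h post-dosing in human umbilical vein endothelial cell/PBMC co-culture; gain or loss of signal fitted relative to DMSO baseline.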

[8] = read-out: Monokine induced gamma interferon (MIG), CXCL9 (gene 4283); assay: BSK_SAg_MIG: BioMAP Diversity Plus: SAg Assay for Monokine induced gamma interferon (MIG) Biomarker Activity (AID 2283092); settings: primary human HUVEC with PBMC; actives raise or lower the signal
In short: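 ELISA readout of MIG/CXCL9; primary human umbilical vein endothelial cells co-cultured with peripheral blood mononuclear cells; 24 h post-dose; gain/loss fit vs DMSO baseline.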

[9] = BSK_SAg_PBMCCytotoxicity: PBMC Cytotoxicity Assessment in the BioMAP Diversity Plus: SAg Assay (AID 2283093); settings: primary human HUVEC with PBMC;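 also: PBMC viability measured as Alamar Blue reduction fluorescence at 546/580 nm; fitted both ways against DMSO so a hit may be loss or gain of signal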;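 as to AC50: PBMC superantigen activated with SEB plus TSST-1 one hour after compound addition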
In short: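 Alamar Blue reduction (6 h, ex/em 546/580 nm) read after 90 h culture of PBMC pre-dosed 1 h then stimulated with SEB plus TSST-1, 20 ng/mL each. Gain or loss of signal fitted relative to DMSO.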

[10] = read-out: Interleukin-8 (IL8), CXCL8 (gene 3576); assay: BSK_SAg_IL8: BioMAP Diversity Plus: SAg Assay for Interleukin-8 (IL8) Biomarker Activity (AID 2283094); settings: primary human HUVEC with PBMC; actives raise or lower the signal
In short: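 HUVEC/PBMC co-culture, 24 h post-dose; IL-8 by ELISA. Gain or loss of signal fitted bidirectionally vs DMSO baseline.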

[11] = BSK_SAg_Proliferation: Cell Proliferation Assessment in the BioMAP Diversity Plus: SAg Assay (AID 2283095); settings: primary human HUVEC with PBMC;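 also: relative cell number as total protein by SRB absorbance in sub-confluent culture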
In short: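 HUVEC/PBMC co-culture, 96-well. TCA-fixed (10%), 0.1% SRB stain, A560 at 96 h. Protein content used as viability readout; bidirectional fitting vs DMSO control.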

[12] = BSK_SAg_SRB: Viability Assessment in the BioMAP Diversity Plus: SAg Assay (AID 2283096); settings: primary human HUVEC with PBMC;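 also: cells read one day after compound addition; hits may be either gain or loss of signal compared with DMSO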
In short: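 SRB absorbance at 560 nm served as the viability read-out. Cells (HUVEC plus peripheral blood mononuclear cells) were TCA-fixed and stained 24 h post-dosing; activity fitted in both directions against DMSO controls.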

[13] = target: human CYP19A1, CYP19A1 (gene 1588) (UniProt P11511); assay: NVS_ADME_hCYP19A1: NovaScreen (NVS) CYP450-related Enzyme Activity (ADME) Assay for human CYP19A1 (AID 2283098; active = hit-call score of the fitted dose curve at least 0.9, where 1 is the maximum;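 as to AC50: potency for inhibitors seen as loss of fluorescent enzyme signal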)
Chain of human CYP19A1, CYP19A1 (gene 1588) (P11511 whole entry, looked up): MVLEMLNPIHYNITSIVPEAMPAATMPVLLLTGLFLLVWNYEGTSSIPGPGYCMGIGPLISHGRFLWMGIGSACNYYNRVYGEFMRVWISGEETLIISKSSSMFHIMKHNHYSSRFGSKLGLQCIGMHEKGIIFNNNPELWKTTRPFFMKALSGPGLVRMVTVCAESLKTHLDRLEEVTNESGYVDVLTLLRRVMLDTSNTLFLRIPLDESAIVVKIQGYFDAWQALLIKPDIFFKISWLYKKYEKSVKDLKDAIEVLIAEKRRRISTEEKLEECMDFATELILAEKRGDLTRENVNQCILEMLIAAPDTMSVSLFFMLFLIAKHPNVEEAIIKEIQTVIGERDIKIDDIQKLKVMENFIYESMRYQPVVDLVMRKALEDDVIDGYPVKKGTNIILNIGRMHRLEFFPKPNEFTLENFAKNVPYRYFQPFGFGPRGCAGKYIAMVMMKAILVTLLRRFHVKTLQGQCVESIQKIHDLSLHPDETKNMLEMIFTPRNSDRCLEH
In short: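 Primary testing was in duplicate at a single 10 uM concentration, with actives followed up in concentration-response series. Fluorescence read-out of recombinant enzyme activity at 0.5 h, cell-free. Acetonitrile was the negative-control baseline.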

[14] = target: human CYP1A1, CYP1A1 (gene 1543) (UniProt P04798); assay: NVS_ADME_hCYP1A1: NovaScreen (NVS) CYP450-related Enzyme Activity (ADME) Assay for human CYP1A1 (AID 2283100; active = hit-call score of the fitted dose curve at least 0.9, where 1 is the maximum)
Chain of human CYP1A1, CYP1A1 (gene 1543) (P04798 whole entry, looked up): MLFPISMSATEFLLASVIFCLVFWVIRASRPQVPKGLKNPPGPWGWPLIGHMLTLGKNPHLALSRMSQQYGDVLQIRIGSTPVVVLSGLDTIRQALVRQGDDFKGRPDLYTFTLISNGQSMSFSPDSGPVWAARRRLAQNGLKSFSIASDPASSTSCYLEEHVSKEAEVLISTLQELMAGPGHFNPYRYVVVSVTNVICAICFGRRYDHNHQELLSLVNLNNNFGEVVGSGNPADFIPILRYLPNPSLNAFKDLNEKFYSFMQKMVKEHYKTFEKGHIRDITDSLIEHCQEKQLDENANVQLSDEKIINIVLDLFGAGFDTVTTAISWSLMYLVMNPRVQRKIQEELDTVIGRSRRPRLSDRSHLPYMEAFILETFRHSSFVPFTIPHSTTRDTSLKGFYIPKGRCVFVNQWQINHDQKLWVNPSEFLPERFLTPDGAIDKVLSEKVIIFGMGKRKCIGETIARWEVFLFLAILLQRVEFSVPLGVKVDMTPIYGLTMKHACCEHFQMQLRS
In short: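 Read-out: fluorescence intensity from enzymatic turnover of substrate by recombinant CYP1A1, loss of signal indicating inhibition. Incubation 1 h post-dose. Primary single-point 10 uM in duplicate; actives rerun singly with top concentration 20 uM.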

[15] = target: human CYP2B6, CYP2B6 (gene 1555) (UniProt P20813); assay: NVS_ADME_hCYP2B6: NovaScreen (NVS) CYP450-related Enzyme Activity (ADME) Assay for human CYP2B6 (AID 2283101; active = hit-call score of the fitted dose curve at least 0.9, where 1 is the maximum)
Chain of human CYP2B6, CYP2B6 (gene 1555) (P20813 whole entry, looked up): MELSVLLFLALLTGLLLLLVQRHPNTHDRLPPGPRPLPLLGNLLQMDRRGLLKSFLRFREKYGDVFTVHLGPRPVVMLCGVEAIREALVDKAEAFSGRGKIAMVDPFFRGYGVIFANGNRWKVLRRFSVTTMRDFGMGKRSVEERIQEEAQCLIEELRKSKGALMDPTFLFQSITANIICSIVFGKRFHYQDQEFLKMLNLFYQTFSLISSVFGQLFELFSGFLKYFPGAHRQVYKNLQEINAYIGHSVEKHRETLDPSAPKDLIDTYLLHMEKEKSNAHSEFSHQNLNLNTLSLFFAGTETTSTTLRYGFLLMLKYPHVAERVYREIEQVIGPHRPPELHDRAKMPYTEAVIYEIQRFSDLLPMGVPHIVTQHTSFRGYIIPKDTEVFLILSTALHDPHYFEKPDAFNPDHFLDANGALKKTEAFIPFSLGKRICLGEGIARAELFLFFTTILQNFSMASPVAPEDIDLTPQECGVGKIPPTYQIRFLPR
In short: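 Fluorescence-based enzyme activity of recombinant human CYP2B6, measured 1 h post-dose against acetonitrile vehicle baseline. Screened at a single concentration of 10 uM in duplicate before concentration-response follow-up.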

[16] = target: human CYP1A2, CYP1A2 (gene 1544) (UniProt P05177); assay: NVS_ADME_hCYP1A2: NovaScreen (NVS) CYP450-related Enzyme Activity (ADME) Assay for human CYP1A2 (AID 2283102; active = hit-call score of the fitted dose curve at least 0.9, where 1 is the maximum;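 as to AC50: potency for inhibition since loss of fluorescence marks reduced CYP1A2 activity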)
Chain of human CYP1A2, CYP1A2 (gene 1544) (P05177 whole entry, looked up): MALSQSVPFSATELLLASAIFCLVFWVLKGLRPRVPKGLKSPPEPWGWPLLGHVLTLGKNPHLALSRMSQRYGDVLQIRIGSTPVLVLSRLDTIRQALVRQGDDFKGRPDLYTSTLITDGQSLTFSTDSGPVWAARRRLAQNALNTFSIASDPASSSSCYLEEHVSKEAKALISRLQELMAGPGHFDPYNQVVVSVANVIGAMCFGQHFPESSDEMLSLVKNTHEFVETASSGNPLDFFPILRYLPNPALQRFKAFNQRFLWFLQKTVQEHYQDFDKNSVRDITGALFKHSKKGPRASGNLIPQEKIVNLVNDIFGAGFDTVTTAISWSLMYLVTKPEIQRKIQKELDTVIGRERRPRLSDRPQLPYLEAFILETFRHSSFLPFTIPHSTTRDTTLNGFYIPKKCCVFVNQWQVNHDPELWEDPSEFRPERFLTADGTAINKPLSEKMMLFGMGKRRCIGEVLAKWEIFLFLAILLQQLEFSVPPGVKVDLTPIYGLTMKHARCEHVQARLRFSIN
In short: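 Fluorescence-intensity enzyme activity read-out, taken 0.5 h post-dosing, using insect-cell-derived recombinant CYP1A2 and specific fluorescent substrate. Acetonitrile served as negative control/baseline. Single-concentration duplicate screen at 10 uM, then concentration-response follow-up.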

[17] = target: human CYP2A6, CYP2A6 (gene 1548) (UniProt P11509); assay: NVS_ADME_hCYP2A6: NovaScreen (NVS) CYP450-related Enzyme Activity (ADME) Assay for human CYP2A6 (AID 2283099; active = hit-call score of the fitted dose curve at least 0.9, where 1 is the maximum)
Chain of human CYP2A6, CYP2A6 (gene 1548) (P11509 whole entry, looked up): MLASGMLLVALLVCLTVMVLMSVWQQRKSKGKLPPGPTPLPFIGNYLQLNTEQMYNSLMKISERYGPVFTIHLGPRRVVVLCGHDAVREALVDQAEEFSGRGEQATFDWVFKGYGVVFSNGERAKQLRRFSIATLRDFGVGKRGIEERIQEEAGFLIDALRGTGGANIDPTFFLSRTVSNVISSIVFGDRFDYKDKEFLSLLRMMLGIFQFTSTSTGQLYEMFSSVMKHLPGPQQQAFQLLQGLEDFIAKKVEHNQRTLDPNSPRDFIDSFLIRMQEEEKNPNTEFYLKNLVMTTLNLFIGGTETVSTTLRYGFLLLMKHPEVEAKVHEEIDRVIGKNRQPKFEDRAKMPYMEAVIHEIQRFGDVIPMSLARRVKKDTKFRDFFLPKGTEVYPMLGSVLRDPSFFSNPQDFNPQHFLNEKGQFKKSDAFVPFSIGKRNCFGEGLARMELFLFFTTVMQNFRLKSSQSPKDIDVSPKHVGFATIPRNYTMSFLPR
In short: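 Insect-cell-expressed human CYP2A6 enzyme activity measured by fluorescence intensity 0.5 hour post-dosing. Compounds screened at 10 uM in duplicate, then hits tested singly in concentration series (max 20 uM); acetonitrile baseline.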

Measured: AC50

Chain of Tumor necrosis factor (Homo sapiens) (P01375 whole entry, looked up): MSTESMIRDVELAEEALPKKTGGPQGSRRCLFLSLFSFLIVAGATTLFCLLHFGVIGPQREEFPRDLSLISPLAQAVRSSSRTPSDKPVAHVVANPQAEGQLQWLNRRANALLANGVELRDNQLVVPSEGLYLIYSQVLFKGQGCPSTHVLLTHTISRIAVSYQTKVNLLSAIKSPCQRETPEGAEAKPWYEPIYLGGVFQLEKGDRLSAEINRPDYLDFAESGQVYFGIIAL
Chain of E-selectin (Homo sapiens) (P16581 whole entry, looked up): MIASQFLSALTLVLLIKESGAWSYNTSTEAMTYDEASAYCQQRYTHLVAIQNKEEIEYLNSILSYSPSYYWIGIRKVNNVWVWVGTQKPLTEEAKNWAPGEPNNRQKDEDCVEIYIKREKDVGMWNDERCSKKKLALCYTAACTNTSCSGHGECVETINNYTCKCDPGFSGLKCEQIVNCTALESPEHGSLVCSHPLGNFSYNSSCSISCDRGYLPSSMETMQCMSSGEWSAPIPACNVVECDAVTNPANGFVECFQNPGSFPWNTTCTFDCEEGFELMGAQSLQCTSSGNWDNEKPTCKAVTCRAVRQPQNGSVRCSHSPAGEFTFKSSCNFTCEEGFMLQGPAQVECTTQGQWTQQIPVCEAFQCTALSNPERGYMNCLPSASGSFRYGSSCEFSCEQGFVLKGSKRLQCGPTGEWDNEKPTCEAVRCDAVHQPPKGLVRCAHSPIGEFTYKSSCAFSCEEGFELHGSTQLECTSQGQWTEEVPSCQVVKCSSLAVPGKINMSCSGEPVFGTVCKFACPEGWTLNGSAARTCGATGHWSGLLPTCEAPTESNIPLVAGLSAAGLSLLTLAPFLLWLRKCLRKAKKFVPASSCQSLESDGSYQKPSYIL

CC1COC(Cn2cncn2)(c2ccc(Oc3ccc(Cl)cc3)cc2Cl)O1 (stereo not given)
active: [1] 0.172 µM | [2] 27.6 µM | [3] 30.2 µM | [4] 31.5 µM | [5] 29.7 µM | CD38, CD38 (gene 952) 19.4 µM | CD40, CD40 (gene 958) 18.4 µM | CD69, CD69 (gene 969) 18.8 µM | [6] 23.8 µM | [7] 13.1 µM | [8] 31.3 µM | [9] 33.2 µM | [10] 15.8 µM | [11] 14.7 µM | [12] 29.6 µM | [13] 0.706 µM | [14] 1.63 µM | [15] 1.71 µM

N#CC(CCc1ccc(Cl)cc1)(Cn1cncn1)c1ccccc1 (stereo not given)
active: [1] 3.75 µM | [11] 8.6 µM | [15] 0.429 µM
not listed: [16] | [17]
inactive: all other assays above

C#CCOS(=O)OC1CCCCC1Oc1ccc(C(C)(C)C)cc1 (stereo not given)
inactive: [1] | [4] | [13] | [16]
active: [2] 15.8 µM | [3] 32.6 µM | [5] 10.1 µM | CD38, CD38 (gene 952) 5.43 µM | CD40, CD40 (gene 958) 7.36 µM | CD69, CD69 (gene 969) 5.11 µM | [6] 7.84 µM | [7] 4.02 µM | [8] 16.7 µM | [9] 14.6 µM | [10] 1.92 µM | [11] 1.16 µM | [12] 10.8 µM

CCOc1cc(Oc2ccc(C(F)(F)F)cc2Cl)ccc1[N+](=O)[O-]
active: [2] 5.45 µM | CD38, CD38 (gene 952) 8.23 µM | [7] 9.5 µM | [10] 12.5 µM | [11] 18.5 µM | [12] 13.3 µM
not listed: [13] | [14] | [15] | [16] | [17]
inactive: all other assays above

COC(=O)C(C)Oc1ccc(Oc2ccc(Cl)cc2Cl)cc1 (stereo not given)
inactive: [2] | [3] | [4] | [5] | CD38, CD38 (gene 952) | CD40, CD40 (gene 958) | [6] | [7] | [8] | [9] | [10] | [11] | [12]
active: [1] 11.4 µM and 12 µM and 23.5 µM | CD38, CD38 (gene 952) 10.9 µM | CD40, CD40 (gene 958) 13.6 µM | [6] 20 µM

O=C(O)COc1nc(Cl)c(Cl)cc1Cl
active: [4] 27.8 µM
not listed: CD69, CD69 (gene 969) | [13] | [14] | [15] | [16] | [17]
inactive: all other assays above

CCc1nn(C)c(C(=O)NCc2ccc(C(C)(C)C)cc2)c1Cl
active: [1] 3.97 µM | [2] 13.4 µM | [3] 20 µM | [4] 20.8 µM | [5] 19.4 µM | CD38, CD38 (gene 952) 15.8 µM | CD40, CD40 (gene 958) 7.68 µM | [6] 20 µM | [7] 3.97 µM | [8] 34.7 µM | [9] 34.8 µM | [10] 5.02 µM | [11] 20 µM | [12] 29.4 µM

CC(Oc1ccc(Cl)cc1Cl)C(=O)O (stereo not given)
not listed: CD69, CD69 (gene 969) | [13] | [14] | [15] | [16] | [17]
inactive: all other assays above

CCOP(=S)(OCC)SCn1c(=O)oc2cc(Cl)ccc21
active: [1] 13.5 µM | [2] 11.1 µM | [4] 12 µM | [5] 13.9 µM | CD38, CD38 (gene 952) 30.4 µM | [6] 28.4 µM | [7] 29.4 µM | [10] 26.8 µM | [11] 29 µM | [12] 31.9 µM | [17] 0.683 µM | [14] 0.513 µM | [15] 1.25 µM | [16] 2 µM
inactive: [3] | CD40, CD40 (gene 958) | CD69, CD69 (gene 969) | [8] | [9] | [13]

C=CCC1=C(C)C(OC(=O)C2C(C=C(C)C)C2(C)C)CC1=O (stereo not given)
active: [1] 33.7 µM and 5.54 µM | [2] 24.4 µM [middle of 4 runs] | [3] 33.8 µM and 31.9 µM | [4] 34.3 µM [middle of 4 runs] | [5] 31 µM [middle of 4 runs] | CD38, CD38 (gene 952) 30.5 µM and 34.3 µM and 31.6 µM | CD40, CD40 (gene 958) 31.7 µM [middle of 4 runs] | [6] 34.9 µM [middle of 4 runs] | [7] 32.6 µM [middle of 4 runs] | [8] 39.6 µM [middle of 4 runs] | [9] 34 µM [middle of 4 runs] | [10] 28.9 µM [middle of 4 runs] | [11] 30.9 µM [middle of 4 runs] | [12] 32.1 µM and 32.7 µM and 36.2 µM
inactive: [1] | [3] | [12] | [17] | [15]

CNC(=O)ON=CC(C)(C)SC
active: [1] 2.13 µM
not listed: CD69, CD69 (gene 969) | [13] | [14] | [15] | [16] | [17]
inactive: all other assays above
